A selection: hits, their analogues and other compounds. The true share with any hit is near 1.7%.
TLR9-MyD88 inh – inhibitors of human TLR9-MyD88 binding; 340,000 tested, 0.21% active; inhibition, % at 4.98 µM; AID 504734; CHO BLA complementation TLR9-MyD88, CCF4 FRET ratio; Q9NR96+Q99836;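 active = inhibition above the mean over all tested compounds plus 3 SD, cut at about 21% in these data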;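 also: 0% = DMSO only wells and 100% = clavulanate BLA inhibitor control wells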
NOD2-RIPK2 inh – NOD2-RIPK2 protein interaction inhibition; O43353; CHO BLA complementation NOD2-RIPK2, CCF4 ratio; inhibition, % at 4.98 µM; 360,000 tested, 0.38% active; in the data active = inhibition above about 21%;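 also: 0% = vehicle only and 100% = reference blocker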
Target sequence (O43353 whole entry, looked up): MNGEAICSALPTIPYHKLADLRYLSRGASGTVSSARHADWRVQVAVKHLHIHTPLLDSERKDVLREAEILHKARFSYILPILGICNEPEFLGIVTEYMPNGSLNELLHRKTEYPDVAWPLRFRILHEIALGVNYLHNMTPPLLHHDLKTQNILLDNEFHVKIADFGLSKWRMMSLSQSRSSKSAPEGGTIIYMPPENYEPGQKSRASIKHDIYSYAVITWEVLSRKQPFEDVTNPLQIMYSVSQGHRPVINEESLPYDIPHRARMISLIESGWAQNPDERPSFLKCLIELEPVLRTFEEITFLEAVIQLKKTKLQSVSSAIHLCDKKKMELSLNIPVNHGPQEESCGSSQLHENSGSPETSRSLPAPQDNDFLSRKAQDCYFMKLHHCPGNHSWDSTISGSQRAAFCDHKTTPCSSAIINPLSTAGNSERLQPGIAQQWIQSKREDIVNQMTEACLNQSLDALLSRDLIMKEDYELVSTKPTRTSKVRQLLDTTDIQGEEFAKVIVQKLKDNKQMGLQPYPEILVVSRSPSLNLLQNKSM
Myeloid diff MLP – myeloid differentiation induction. 360,000 tested, 1% active. ER-HoxA9 myeloid progenitors, lysozyme-GFP differentiation, flow cytometry. AID 624256. calls only at 10 µM;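 active = normalized GFP-positive differentiation at or above the plate's own cutoff, the solvent-only control mean plus 3 SD; inconclusive = no clear call, values can overlap the other calls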;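 also: cells exposed to compound for four days before flow analysis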
TLR4 MyD88 comp – TLR4-MyD88 interaction inhibition in cells. O00206+Q99836. HeLa CL3-4 TLR4/MyD88 BLA complementation, FRET ratio. inhibition, % at 8.4 µM. 200,000 tested, 0.18% active. AID 861; in the data active = inhibition above about 25%;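 also: 0% = vehicle and 100% = reference inhibitor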
ABCB6 inh MLPCN – human ABCB6 transporter inhibition. Q9NP58. K562-ABCB6 porphyrin accumulation, flow cytometry, 1 h; stronger effect = lower value. fluorescence ratio to DMSO, % at 10 µM. 360,000 tested, 0.19% active. AID 602162;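 active = fluorescence ratio to DMSO below 75%, the collection mean minus 3 SD; inconclusive = too few cells collected in the well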;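 also: signal is porphyrin accumulated inside mitochondria; 100% equals median channel fluorescence of DMSO control wells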
Myeloid diff CP1 – compounds promoting myeloid differentiation; calls only; ER-HoxA9 myeloid progenitors, GFP/Mac1 double-positive flow; 2,300 tested, 2% active; shares compounds with Myeloid diff MLP;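 active = share of green or green-and-red cells above 9 and 9% in run 1 or 4 and 3% in run 2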
GFP autofluor – counter-screen for myeloid differentiation promoters: compound fluorescence. shares compounds with Myeloid diff MLP. ER-HoxA9 myeloid progenitors, no estrogen, GFP autofluorescence flow cytometry; vehicle wells 0%, positive control 100%. fluorescence response, % (no concentration beside the values). 2,300 tested, 7.4% active. AID 651707;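 active = over 5% cells positive for green fluorescent reporter, or over 2% positive for both it and APC stain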;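 also: range taken on the double positive population between DMSO and positive control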
Starred values were filed as active, the others as inactive; i = inactive; ? = inconclusive; / = no result given; + = active, no number.

SMILES	TLR9-MyD88 inh	NOD2-RIPK2 inh	Myeloid diff MLP	TLR4 MyD88 comp	ABCB6 inh MLPCN	Myeloid diff CP1	GFP autofluor
Cc1ccccc1NS(=O)(=O)c1ccc(F)cc1	1.1	-12.3	i	4.7	97.0	/	/
COC(=O)c1sccc1NC(=O)c1csc(C)c1	15.3	-1.5	+	3.4	97.0	i	0.2
CC(=O)NC1CC2CCCC(C1)N2S(=O)(=O)c1cccc(F)c1 (centres undefined)	7.1	-6.5	+	9.8	103.0	i	0.0
CCC(=O)Nc1cccc(NC(=O)CSc2nnc(C3CC3)n2C)c1	-2.9	0.6	i	-1.1	112.0	i	0.4
CC(Oc1ccccc1)c1ccnc2nc(N3CCOCC3)nn12 (centres undefined)	0.5	1.5	i	8.9	96.0	/	/
COc1ccccc1NS(=O)(=O)c1ccc(O)c(C(=O)OCC(=O)N2CCc3ccccc32)c1	-3.3	0.0	i	/	98.0	/	/
COc1ccc(C(=O)Nc2ccc(OCC(=O)N3CCOCC3)cc2)c(OC)c1OC	6.2	-10.8	i	/	99.0	/	/
C#CCOCCOCCOCCNc1nc(N2CCN(C(=O)CCCCCCCCCCNC(=O)[C@@H](CCSC)n3cc(CCO)nn3)CC2)nc(N2CCN(C(=O)CCCCCCCCCCNC(=O)[C@@H]([C@H](C)O)n3cc(C)nn3)CC2)n1	2.4	-5.9	?	/	?	/	/
COc1ccc(C(=O)NC(C)c2nnc(SCC(=O)NC3CCCC3)n2C)cc1 (centres undefined)	-1.4	2.7	i	/	96.0	/	/
COc1ccccc1C(c1nnnn1Cc1ccco1)N1CCN(c2cccc(C)c2C)CC1 (centres undefined)	-4.8	-0.5	i	-8.2	102.0	i	0.0
O=c1[nH][nH]c(-c2ccccc2O)c1C(C[N+](=O)[O-])c1ccc(Cl)cc1Cl (centres undefined)	-9.9	-3.1	i	-3.9	99.0	i	1.1
COc1ccccc1NC(=O)CNC(=O)Cn1c(C)cc2ccccc2c1=O	-7.7	-14.9	i	/	99.0	/	/
COc1ccc(-c2cc(=O)oc3c(C)c(OCC(=O)N(C)C)ccc23)cc1	-13.3	3.0	+	/	155.0	i	0.0
COC(=O)C(C(=O)OC)c1ccccc1NS(=O)(=O)c1ccc(C)cc1	/	-2.6	i	/	/	/	/
O=C(Nc1cccc(C(F)(F)F)c1)c1cc(S(=O)(=O)N2CCCCC2)ccc1N1CCOCC1	-13.5	-2.9	i	4.0	105.0	i	0.0
COc1ccc(-c2cc(=O)oc3c(C)c(OCC(=O)Nc4cccnc4)ccc23)cc1	-2.9	-3.0	i	/	86.0	/	/
Cc1ccc(Cn2nc(C)c(C(=O)NCC(c3ccc(F)cc3)N3CCOCC3)c2Cl)cc1 (centres undefined)	-6.0	-1.2	i	/	96.0	/	/
COc1ccc(S(=O)(=O)Cc2ccc(C(=O)NCc3cccs3)o2)cc1	1.2	-8.2	i	2.2	99.0	/	/
COc1cc2c(cc1O)CC[n+]1cc3c(OC)c(OC)ccc3cc1-2	-8.9	-4.9	i	0.9	98.0	/	/
COCC(C)NC(=O)CCS(=O)(=O)c1nc(-c2ccc(OC)cc2)cc(C(F)(F)F)n1 (centres undefined)	-8.7	-10.1	i	-4.6	119.0	/	/
Cc1nc(SCC(=O)NCC2CCCO2)c2cc(-c3ccccc3)sc2n1 (centres undefined)	-2.0	7.4	i	/	99.0	i	0.0
CS(=O)(=O)Nc1cccc(NC(=O)C2Cc3c(-c4ccccc4)ccnc3O2)c1 (centres undefined)	/	-6.9	+	/	96.0	i	0.0
Cc1cc(-c2cccs2)c2c(n1)sc1c(=O)[nH]c(=O)[nH]c12	2.0	-7.2	i	6.5	97.0	i	35.7*
c1ccc(-c2ccc(-c3ccncn3)cc2)cc1	-4.2	-6.6	i	/	99.0	/	/
CCCc1cc(C(=O)NNC(=S)NC2CCCCC2)cs1	9.7	-9.8	i	/	100.0	/	/
SMILES	TLR9-MyD88 inh	NOD2-RIPK2 inh	Myeloid diff MLP	TLR4 MyD88 comp	ABCB6 inh MLPCN	Myeloid diff CP1	GFP autofluor
CCOc1ncccc1C(=O)N1CCN(S(=O)(=O)c2ccc3ccccc3c2)CC1	2.4	-2.1	i	/	100.0	i	0.0
CC1CCN(C(=O)CN2C(=O)C(=O)N(C(C)C)C2=O)c2ccccc2S1 (centres undefined)	3.4	-1.5	i	/	100.0	/	/
COc1ccc(C(CCNCc2ccccc2)c2ccc(F)cc2)cc1 (centres undefined)	-4.7	4.3	i	13.6	93.0	i	1.6
O=C(COc1ccc(S(=O)(=O)N2CCOCC2)cc1Cl)N1CCCC1	-0.1	-11.1	i	/	98.0	/	/
O=C(c1ccccn1)N1CCN(S(=O)(=O)c2ccc3ccccc3c2)CC1	8.7	4.7	i	-6.9	104.0	/	/
COc1cc(/C=C2\NC(=S)N(C)C2=O)ccc1O	-4.5	3.2	+	3.0	103.0	i	5.1*
Cc1ccc(S(=O)(=O)N2CCN(C(=O)CCOc3cc(C)ccc3C)CC2)cc1	-3.0	0.0	i	/	98.0	/	/
CC(=O)Nc1ccc(S(=O)(=O)N2CCN(CC(O)COc3ccc4ccccc4c3)CC2)cc1 (centres undefined)	14.3	-1.3	i	-10.4	97.0	i	0.0
C#CC[N+]1(CC#Cc2cccc(C)c2)CCCCC1	-3.9	-4.5	i	-6.0	96.0	i	0.0
CCc1nnc(NC(=O)CCS(=O)(=O)Cc2ccccc2)s1	-3.1	-5.0	+	/	96.0	i	1.0
Cc1ccc2cc(C#N)c(SCC(=O)NCC3CCCO3)nc2c1 (centres undefined)	-5.5	-3.0	i	-3.0	102.0	i	0.0
CC1(C)CC(N2CCCC2)=CC(=[N+]2CCCCCC2)C1	-10.0	-14.4	i	7.7	85.0	/	/
CCCCN1CCNC[C@@H]1Cc1ccccc1	-7.2	-3.9	i	/	97.0	/	/
Cc1ccc([C@H]2C(C(=O)O)=C[C@@H](CC3CCCC3)N2S(=O)(=O)c2ccc(C)cc2)cc1	-5.8	-17.6	i	/	99.0	/	/
O=c1[nH][nH]cc1C=Nc1cc(Cl)ccc1O	-5.2	-5.9	i	0.6	111.0	i	0.0
CCc1ccc(C(=O)C[n+]2cccc3cc(OC)ccc32)cc1	-8.0	-0.8	i	/	103.0	i	0.0
CCN(C(=O)CC(C)C)c1nnc(Cn2nnc3ccccc32)s1	6.8	-0.6	i	2.0	97.0	/	/
O=C(COc1cccc2ccccc12)N1CCN(c2ccccn2)CC1	-1.1	-9.5	i	0.9	99.0	/	/
COc1ccc2c(ccc[n+]2CC(=O)c2ccc(C)cc2)c1	-14.1	-9.1	i	/	106.0	/	/
Cc1ccc(CNC(=O)CCc2ccc(S(=O)(=O)NCC(C)C)cc2)cc1	-11.0	-7.8	i	-6.6	97.0	/	/

Bioassay records (PubChem BioAssay)
